Experimental data reported in PubChem BioAssay (NCATS).
“And” between values parts separate entries of the source, which are not always exact repeats. Equal values may be shown once. Records with an inconclusive call do not appear. The source made the active and inactive calls. Unless noted, calls follow the shape of the dose curve; as a rule, active = well fitted curve in the direction sought with a large enough effect; inconclusive = small, poorly fitted or top-dose-only effect, or another doubt; inactive = no such curve, though single readings can be large; an effect the other way counts as inactive or inconclusive.

How the values were obtained:
[1] = biological target: Tyrosine-protein kinase Yes (Homo sapiens) (UniProt P07947); assay: qHTS for small molecule inhibitors of Yes1 kinase: Primary Screen (AID 686947); also: nearly all actives have a fitted effect of over 60% in size; also: potency is read from the fitted curve at half-maximal effect
Chain of Tyrosine-protein kinase Yes (Homo sapiens) (P07947 whole entry, looked up): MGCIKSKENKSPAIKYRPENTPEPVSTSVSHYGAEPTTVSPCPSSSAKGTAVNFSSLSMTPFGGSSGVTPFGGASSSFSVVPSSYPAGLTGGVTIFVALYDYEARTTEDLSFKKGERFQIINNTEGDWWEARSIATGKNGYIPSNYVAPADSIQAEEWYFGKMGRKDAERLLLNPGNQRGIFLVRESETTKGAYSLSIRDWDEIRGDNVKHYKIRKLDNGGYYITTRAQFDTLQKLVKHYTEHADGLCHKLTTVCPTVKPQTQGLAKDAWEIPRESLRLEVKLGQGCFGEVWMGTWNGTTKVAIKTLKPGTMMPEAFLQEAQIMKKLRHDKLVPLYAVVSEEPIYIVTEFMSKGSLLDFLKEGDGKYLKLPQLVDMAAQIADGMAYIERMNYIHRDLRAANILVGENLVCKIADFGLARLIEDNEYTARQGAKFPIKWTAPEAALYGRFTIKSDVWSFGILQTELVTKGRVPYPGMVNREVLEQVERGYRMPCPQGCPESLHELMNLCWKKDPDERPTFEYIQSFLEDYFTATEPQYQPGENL
Procedure, shortened: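 In this qHTS format, inhibition is expressed relative to DMSO controls with enzyme (maximum) and without enzyme (minimum). The 60 min room-temperature reaction uses 0.1 mM ATP, with ADP detected by luminescence.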

[2] = qHTS for small molecule inhibitors of Yes1 kinase: Counter Assay (AID 686950);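 also: no kinase present so only ADP-Glo detection of a fixed ADP amount is tested; luminescence from ADP-Glo reporting ADP in a fixed ATP and ADP mixture; 0% = DMSO wells with ATP plus ADP and -100% = ATP-only wells without ADP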
Procedure, shortened: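 Measuring interference with ADP-Glo, the assay ran 60 min at room temperature on an ATP/ADP mix lacking enzyme. Values were normalized to ATP-plus-ADP (maximum) and ATP-only (minimum) DMSO controls.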

[3] = qHTS Assay for Identifying Gametocytocidal Compounds (AID 743244); also: potency is read from the fitted curve at half-maximal effect;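 as to max response: % is scaled to controls: 0 for no effect and ±100 for the full control effect; actives lower the fluorescent signal which means gametocytes are killed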; conditions: P. falciparum 3D7 stage III-V gametocytes, alamarBlue, 72 h; max response: stronger effect = lower value
Procedure, shortened: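 Stage III–V gametocytes of P. falciparum 3D7 were seeded at 20,000 cells/well onto pre-dispensed compounds. After 72 h, 37 °C, 5% CO2, alamarBlue was added for another 24 h.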

[4] = qHTS profiling for inhibitors of Plasmodium falciparum (3D7) proliferation (AID 743322; call rule not given here;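 also: infected erythrocytes exposed to compound for 72 h before lysis; 100% = DMSO vehicle wells and 0% = 0.29 µM artemisinin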); conditions: P. falciparum 3D7 proliferation; at 28.7 µM (top of the series) unless noted
Procedure, shortened: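 Parasite DNA was quantified by SYBR Green I fluorescence (ex 485, em 535 nm) after overnight lysis in saponin/Triton buffer at room temperature. Cultures at 0.3% parasitemia and 2.5% hematocrit were first exposed to compound for 72 h at 37 C; signals were normalised to artemisinin (0.29 uM) and vehicle wells.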

[5] = qHTS profiling for inhibitors of Plasmodium falciparum (DD2) proliferation (AID 743323; call rule not given here); conditions: lower = more inhibition; at 28.7 µM (top of the series) unless noted
Procedure, shortened: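 P. falciparum Dd2-infected erythrocytes (0.3% parasitemia, 2.5% hematocrit) exposed 72 h at 37 C, 5% CO2. Lysis with SYBR Green, overnight at room temperature, fluorescence 485/535 nm; normalized to 0.29 uM artemisinin and DMSO.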

| SMILES | Potency [1] | outcome [2] | max response [3] | remaining parasite growth % (stronger effect = lower value) [4] | activity, percent of control [5] | Potency [3] |
| --- | --- | --- | --- | --- | --- | --- |
| COc1ccc(-c2oc3cc(OC)ccc3c2C(=O)c2ccc(C#N)cc2)cc1 | inactive | inactive | 8.18% (inactive) | 62.8% | 77% |  |
| CCc1cncnc1N1CCN(Cc2nc3ccc(C(F)(F)F)cc3[nH]2)CC1 | inactive | inactive | 8.68% (inactive) | 24.3% | 20.3% |  |
| COc1ccc2c3n(c(=NC(=O)c4cccnc4)nc2c1OC)CCN3 | inactive | inactive | -25% (inactive) | 0.12% | 12.2% |  |
| S=C(NCc1ccc2c(c1)OCO2)N1CCN(c2ncnc3c2oc2ccccc23)CC1 | inactive | inactive | -9.54% (inactive) | 75.4% | 87.1% |  |
| CCCn1c(=O)c2[nH]c(C34CC5CC3C[C@@H](C5)C4)nc2n(CCC)c1=O | inactive | inactive | 25.8% (inactive) | 89.8% | 85.1% |  |
| CCn1c(-c2nonc2N)nc2cnc(Oc3cccc(NC(=O)c4ccc(OCCN5CCOCC5)cc4)c3)cc21 | inactive | inactive | 33.1% (inactive) | 15.3% | 20.7% |  |
| COc1ccc(COc2cc3oc(=O)c4cc(C(C)O)ccc4c3cc2OC)cc1 (stereo not given) | inactive | inactive | 29.9% (inactive) | 75.7% | 22% |  |
| CN(C)c1ccc(C2Nc3ccc4ccccc4c3C3=C2C(=O)CC(C)(C)C3)cc1Br (stereo not given) | inactive | inactive | -26.5% (inactive) | 2.48% | 6.15% |  |
| COc1cccc2cc(-c3nc(C4CCC(C(=O)O)CC4)n4ncnc(N)c34)[nH]c12 (stereo not given) | 0.0688 µM (active) | inactive | -10.8% (inactive) | 64.8% | 53.2% |  |
| O=C(C1CC1)N1CC[C@@H](Cn2c(-c3ccc(-c4ccc5occc5c4)cc3)nc3cnccc32)C1 | inactive | inactive | -18.8% (inactive) | 74.3% | 74.7% |  |
| CCOc1ccn(-c2ccc(F)cc2)c(=O)c1C(=O)Nc1ccc(Oc2ccnc(N)c2Cl)c(F)c1 | 1.94 µM (active) | inactive | 18.8% (inactive) | 83.7% | 56.6% |  |
| C/C(=C\C(=O)Nc1ccccc1C(=O)O)c1ccc2ccccc2c1 | inactive | inactive | 90.9% (inactive) | 32.7% | 101% |  |
| CS(=O)(=O)c1ccc(C(=O)Nc2ccc(Cl)c(-c3ccccn3)c2)c(Cl)c1 | inactive | inactive | 15% (inactive) | 105% | 101% |  |
| O=S(=O)(N=Cc1c(O)ccc2ccccc12)c1cccs1 | inactive | inactive | -5.04% (inactive) | 85.7% | 92.2% |  |
| Cn1c(=O)c(F)c(Nc2ccc(I)cc2F)c2c(=O)n(C[C@@H](O)CO)cnc21 | inactive | inactive | -1.37% (inactive) | 83.3% | 71.7% |  |
| Cc1csc(NC(=O)c2sc3nc4c(c(C(F)(F)F)c3c2N)CCC4)n1 | inactive | inactive | 13.6% (inactive) | 100% | 101% |  |
| COc1ccc(-c2c(-c3ccc(O)cc3O)n[nH]c2C)cc1 | 8.67 µM (active) | inactive | 3.95% (inactive) | 1.98% | 5.32% |  |
| CN([C@@H](Cc1ccc(OS(=O)(=O)c2cccc3cnccc23)cc1)C(=O)N1CCN(c2ccccc2)CC1)S(=O)(=O)c1cccc2cnccc12 | inactive | inactive |  | 0.0531% and -0.942% | 0.806% and 0.455% | 18.7 µM (active) |
| CNC(=O)c1ccc(N2C(=S)N(c3ccc(C#N)c(C(F)(F)F)c3)C(=O)C2(C)C)cc1F | inactive | inactive | 12% (inactive) | 87.6% | 87.8% |  |
